Screening data: PubChem, National Center for Advancing Translational Sciences (NCATS)
Compounds with a hit are over-represented: about 7.5% of the library has one in this group of screens.
Giardia FBPA inh – blocks Giardia fructose-bisphosphate aldolase activity | A8B2U2 | purified Giardia FBPA | Potency, µM (series often up to 59.6 µM), inactives show at the highest dose activity, negative = inhibition, hits mostly inhibitors | actives 0.71% (n = 290,000) | AID 2451; further: potency means the concentration at half of the fitted maximal effect; nearly all actives have a fitted effect of over 55% in size
Target sequence (A8B2U2 whole entry, looked up): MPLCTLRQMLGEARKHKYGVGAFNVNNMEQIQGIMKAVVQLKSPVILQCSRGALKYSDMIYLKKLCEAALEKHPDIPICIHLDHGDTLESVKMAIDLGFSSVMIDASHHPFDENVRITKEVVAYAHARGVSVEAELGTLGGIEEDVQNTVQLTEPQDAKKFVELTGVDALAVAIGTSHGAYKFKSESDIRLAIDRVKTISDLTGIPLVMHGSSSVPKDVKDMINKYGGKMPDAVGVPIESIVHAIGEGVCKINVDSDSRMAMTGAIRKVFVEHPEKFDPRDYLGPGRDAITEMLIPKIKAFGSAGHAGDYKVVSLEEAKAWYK
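Giardia FBPA (40 nM reagent) was preincubated 10 min at RT with compound (up to 57.5 uM final), then substrate plus GAPDH/TPI/NAD/arsenate coupling system with diaphorase/resazurin was added; resorufin fluorescence (525/598 nm) was read after 20 min.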
HCV inhibitor – blocks hepatitis C virus. actives 3.4% (n = 340,000). Potency, µM (titrated, usually from 41.8 µM), without a hit: at the top dose activity change, negative = inhibition, actives largely listed as inhibitors. Huh7.5.1 HCVcc-Cre infection, luciferase reporter, 44 h; further: potency means the concentration at half of the fitted maximal effect
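HCVcc-Cre virus at an moi near 0.5 was added right after compound to cells cultured 4 h from seeding (1,000 cells/well). Luciferase activity was determined 44 h later, 15 min after substrate addition at RT.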
Vaccinia mCherry – vaccinia inhibition (mCherry reporter). Vaccinia virus mCherry reporter infection, fluorescence. Potency, µM (highest dose often 36.5 µM), without a hit: top-dose activity change, negative = inhibition, actives largely listed as inhibitors. actives 0.63% (n = 310,000). AID 720579; calls by dose curve; tested in A549 cells; further: potency means the concentration at half of the fitted maximal effect; nearly all actives have a fitted effect of over 35% in size
HCMV antiviral – blocks human cytomegalovirus replication; HFF cells, HCMV-luciferase reporter, 72 h; hits give low values; activity change, negative = inhibition, % at 57.5 µM; actives 4.5% (n = 410,000); in the data active means activity change below about -60%; inconclusive means no clear call, values can overlap the other calls; inactive means above about -39%
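Two-dose cell screen: HFF monolayers treated with compounds and infected with luciferase-expressing HCMV at 1 PFU/cell, 72 h at 37C, then lysed for luciferase measurement.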
FMDV inh – foot and mouth disease virus antiviral activity; FMDV antiviral cell-based qHTS; Potency, µM (doses to about 57.9 µM), for the others: at the top dose activity change, negative = inhibition, most hits filed as inhibitors; actives 1.2% (n = 410,000); AID 1159524; calls by dose curve; tested in HEK293T cells; further: read-out not given here; potency means the concentration at half of the fitted maximal effect; nearly all actives have a fitted effect of over 45% in size
VACV Venus inh – vaccinia inhibition (Venus reporter). Vaccinia virus Venus reporter expression, fluorescence. Potency, µM (series often up to 36.5 µM), inactives show at the highest dose activity change, negative = inhibition, most hits filed as inhibitors. actives 0.46% (n = 330,000). AID 720580; calls by dose curve; tested in A549 cells; further: potency means the concentration at half of the fitted maximal effect; nearly all actives have a fitted effect of over 30% in size
An asterisk follows results filed as active; ! = not confirmed by another sample; [ ] = another dose, or the depositor's remark. Unless noted, the call rests on the fitted dose curve; in most records, active means well fitted curve in the direction sought with a large enough effect; inconclusive means small, poorly fitted or top-dose-only effect, or another doubt; inactive means no such curve, though single readings can be large; an effect the other way counts as inactive or inconclusive. On the % scale 0 is the no-effect control and ±100 the full control effect.

What do the screens show for `COC(=O)c1ccc(S(=O)(=O)N2CCCN(Cc3cccc(Br)c3F)CC2)n1C`?
Giardia FBPA inh: -2%; HCV inhibitor: inconclusive; HCMV antiviral: -74*; FMDV inh: inconclusive

Results for Nc1ccc(C(=O)C(=O)c2ccc(N)cc2)cc1 ?
Giardia FBPA inh: 10%; HCV inhibitor: 5%; Vaccinia mCherry: inactive; HCMV antiviral: -8; FMDV inh: 8%; VACV Venus inh: -18%

What do the screens show for `COc1cccc(-c2nc(N3CCC(C)CC3)c3ccccc3n2)c1O`?
Giardia FBPA inh: 0%; HCV inhibitor: inconclusive; Vaccinia mCherry: inconclusive; HCMV antiviral: 52; FMDV inh: -25%; VACV Venus inh: -28%

How did Cc1cc(=O)oc2cc(OC(=O)c3cncc(Br)c3)ccc12 do in these assays?
Giardia FBPA inh: 4%; HCV inhibitor: 26%; Vaccinia mCherry: -12%; HCMV antiviral: -103*; FMDV inh: -1%; VACV Venus inh: -4%

How did Cc1ccc(N(CC(=O)N2CCc3ccccc32)C2=NC(=O)CS2)cc1 do in these assays?
Giardia FBPA inh: 9%; HCV inhibitor: 6.3µM*; Vaccinia mCherry: inactive; HCMV antiviral: 8; FMDV inh: inconclusive; VACV Venus inh: 8%

What do the screens show for `Cc1cc(C)cc(Nc2nc3ccccc3c(=O)[nH]2)c1`?
Giardia FBPA inh: -5%; HCV inhibitor: 12%; Vaccinia mCherry: -10%; HCMV antiviral: inconclusive; FMDV inh: 3%; VACV Venus inh: -20%

Results for O=[N+]([O-])c1ccc(C[n+]2cc(-c3ccccc3)n3c2CCCCC3)cc1 ?
Giardia FBPA inh: 10%; HCV inhibitor: 6%; Vaccinia mCherry: -7%; HCMV antiviral: -11; FMDV inh: 9%; VACV Venus inh: -11%

How did COc1ccc(N(CC(=O)N2CCN(c3cccc(C)c3C)CC2)S(=O)(=O)c2c(C)noc2C)cc1 do in these assays?
HCV inhibitor: inconclusive; Vaccinia mCherry: -17%; HCMV antiviral: -65*!; FMDV inh: -14%; VACV Venus inh: -16%

Results for O=C(CN(c1ccccc1)S(=O)(=O)c1ccccc1)NCCSc1nc2ccccc2s1 ?
Giardia FBPA inh: 5%; HCV inhibitor: -5%; HCMV antiviral: -20; FMDV inh: 22µM*; VACV Venus inh: -15%

How did COc1nc(NC(=O)c2ccc(F)cc2)nc(OC)c1-c1ccccc1 do in these assays?
Giardia FBPA inh: 9%; HCV inhibitor: inconclusive; Vaccinia mCherry: -3%; HCMV antiviral: -64*; FMDV inh: -18%; VACV Venus inh: -6%

What do the screens show for `CCNC(=O)C1(C)CCCN(C(=O)COc2ccc(Cl)cc2Cl)C1` (stereo not given)?
HCMV antiviral: 5

What do the screens show for `C=CCNC(=S)Nc1cccc([N+](=O)[O-])c1`?
Giardia FBPA inh: inconclusive; HCV inhibitor: -4%; Vaccinia mCherry: inconclusive; HCMV antiviral: -90*; FMDV inh: 5%; VACV Venus inh: -8%

Results for COCCN(C)C(=O)c1cnn(-c2nccc(-c3cc(OC)ccc3OC)n2)c1C ?
Vaccinia mCherry: inactive; FMDV inh: 22%; VACV Venus inh: -3%

What do the screens show for `CCOc1ccc(C2CC(=O)Nc3nc(SCc4ccccc4C)[nH]c(=O)c32)cc1OC` (stereo not given)?
Vaccinia mCherry: inconclusive; HCMV antiviral: -102*; FMDV inh: 2%; VACV Venus inh: inconclusive

Results for COc1ccc(-c2sc3ccccc3c2/C=C/c2ccc(OC)c(OC)c2)cc1 ?
HCV inhibitor: -1%; Vaccinia mCherry: 0%; HCMV antiviral: -20; FMDV inh: 1%; VACV Venus inh: -8%

How did CCN(CC(=O)NCc1ccc(Cl)cc1)C(=O)c1cc(OC)cc(OC)c1 do in these assays?
Giardia FBPA inh: 14%; HCV inhibitor: -12%; Vaccinia mCherry: inconclusive; HCMV antiviral: -4; FMDV inh: -7%; VACV Venus inh: -22%

Results for O=C(CCn1nc(-c2ccc(Cl)cc2)ccc1=O)NCCc1ccccc1 ?
Vaccinia mCherry: -5%; HCMV antiviral: 6; FMDV inh: -3%; VACV Venus inh: -12%

What do the screens show for `COc1ccccc1C1OC(c2cccc([N+](=O)[O-])c2)=NN1C(C)=O` (stereo not given)?
Giardia FBPA inh: 0%; HCV inhibitor: 4%; Vaccinia mCherry: -5%; HCMV antiviral: inconclusive; FMDV inh: -22%; VACV Venus inh: -8%
